Screening results as filed in PubChem BioAssay.
In the library only some 3.5% were active in any assay of this set; here they are far more common.
mHTT CaM bind – disrupts binding of mutant huntingtin to calmodulin | 190,000 compounds, 3.6% hits | inhibition, % at 15 µM | AlphaScreen His-mHTT/GST-CaM binding, luminescence | P42858;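 further: 0% = both proteins with DMSO and 100% = one protein alone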
Target sequence (P42858 whole entry, looked up, stated change not applied): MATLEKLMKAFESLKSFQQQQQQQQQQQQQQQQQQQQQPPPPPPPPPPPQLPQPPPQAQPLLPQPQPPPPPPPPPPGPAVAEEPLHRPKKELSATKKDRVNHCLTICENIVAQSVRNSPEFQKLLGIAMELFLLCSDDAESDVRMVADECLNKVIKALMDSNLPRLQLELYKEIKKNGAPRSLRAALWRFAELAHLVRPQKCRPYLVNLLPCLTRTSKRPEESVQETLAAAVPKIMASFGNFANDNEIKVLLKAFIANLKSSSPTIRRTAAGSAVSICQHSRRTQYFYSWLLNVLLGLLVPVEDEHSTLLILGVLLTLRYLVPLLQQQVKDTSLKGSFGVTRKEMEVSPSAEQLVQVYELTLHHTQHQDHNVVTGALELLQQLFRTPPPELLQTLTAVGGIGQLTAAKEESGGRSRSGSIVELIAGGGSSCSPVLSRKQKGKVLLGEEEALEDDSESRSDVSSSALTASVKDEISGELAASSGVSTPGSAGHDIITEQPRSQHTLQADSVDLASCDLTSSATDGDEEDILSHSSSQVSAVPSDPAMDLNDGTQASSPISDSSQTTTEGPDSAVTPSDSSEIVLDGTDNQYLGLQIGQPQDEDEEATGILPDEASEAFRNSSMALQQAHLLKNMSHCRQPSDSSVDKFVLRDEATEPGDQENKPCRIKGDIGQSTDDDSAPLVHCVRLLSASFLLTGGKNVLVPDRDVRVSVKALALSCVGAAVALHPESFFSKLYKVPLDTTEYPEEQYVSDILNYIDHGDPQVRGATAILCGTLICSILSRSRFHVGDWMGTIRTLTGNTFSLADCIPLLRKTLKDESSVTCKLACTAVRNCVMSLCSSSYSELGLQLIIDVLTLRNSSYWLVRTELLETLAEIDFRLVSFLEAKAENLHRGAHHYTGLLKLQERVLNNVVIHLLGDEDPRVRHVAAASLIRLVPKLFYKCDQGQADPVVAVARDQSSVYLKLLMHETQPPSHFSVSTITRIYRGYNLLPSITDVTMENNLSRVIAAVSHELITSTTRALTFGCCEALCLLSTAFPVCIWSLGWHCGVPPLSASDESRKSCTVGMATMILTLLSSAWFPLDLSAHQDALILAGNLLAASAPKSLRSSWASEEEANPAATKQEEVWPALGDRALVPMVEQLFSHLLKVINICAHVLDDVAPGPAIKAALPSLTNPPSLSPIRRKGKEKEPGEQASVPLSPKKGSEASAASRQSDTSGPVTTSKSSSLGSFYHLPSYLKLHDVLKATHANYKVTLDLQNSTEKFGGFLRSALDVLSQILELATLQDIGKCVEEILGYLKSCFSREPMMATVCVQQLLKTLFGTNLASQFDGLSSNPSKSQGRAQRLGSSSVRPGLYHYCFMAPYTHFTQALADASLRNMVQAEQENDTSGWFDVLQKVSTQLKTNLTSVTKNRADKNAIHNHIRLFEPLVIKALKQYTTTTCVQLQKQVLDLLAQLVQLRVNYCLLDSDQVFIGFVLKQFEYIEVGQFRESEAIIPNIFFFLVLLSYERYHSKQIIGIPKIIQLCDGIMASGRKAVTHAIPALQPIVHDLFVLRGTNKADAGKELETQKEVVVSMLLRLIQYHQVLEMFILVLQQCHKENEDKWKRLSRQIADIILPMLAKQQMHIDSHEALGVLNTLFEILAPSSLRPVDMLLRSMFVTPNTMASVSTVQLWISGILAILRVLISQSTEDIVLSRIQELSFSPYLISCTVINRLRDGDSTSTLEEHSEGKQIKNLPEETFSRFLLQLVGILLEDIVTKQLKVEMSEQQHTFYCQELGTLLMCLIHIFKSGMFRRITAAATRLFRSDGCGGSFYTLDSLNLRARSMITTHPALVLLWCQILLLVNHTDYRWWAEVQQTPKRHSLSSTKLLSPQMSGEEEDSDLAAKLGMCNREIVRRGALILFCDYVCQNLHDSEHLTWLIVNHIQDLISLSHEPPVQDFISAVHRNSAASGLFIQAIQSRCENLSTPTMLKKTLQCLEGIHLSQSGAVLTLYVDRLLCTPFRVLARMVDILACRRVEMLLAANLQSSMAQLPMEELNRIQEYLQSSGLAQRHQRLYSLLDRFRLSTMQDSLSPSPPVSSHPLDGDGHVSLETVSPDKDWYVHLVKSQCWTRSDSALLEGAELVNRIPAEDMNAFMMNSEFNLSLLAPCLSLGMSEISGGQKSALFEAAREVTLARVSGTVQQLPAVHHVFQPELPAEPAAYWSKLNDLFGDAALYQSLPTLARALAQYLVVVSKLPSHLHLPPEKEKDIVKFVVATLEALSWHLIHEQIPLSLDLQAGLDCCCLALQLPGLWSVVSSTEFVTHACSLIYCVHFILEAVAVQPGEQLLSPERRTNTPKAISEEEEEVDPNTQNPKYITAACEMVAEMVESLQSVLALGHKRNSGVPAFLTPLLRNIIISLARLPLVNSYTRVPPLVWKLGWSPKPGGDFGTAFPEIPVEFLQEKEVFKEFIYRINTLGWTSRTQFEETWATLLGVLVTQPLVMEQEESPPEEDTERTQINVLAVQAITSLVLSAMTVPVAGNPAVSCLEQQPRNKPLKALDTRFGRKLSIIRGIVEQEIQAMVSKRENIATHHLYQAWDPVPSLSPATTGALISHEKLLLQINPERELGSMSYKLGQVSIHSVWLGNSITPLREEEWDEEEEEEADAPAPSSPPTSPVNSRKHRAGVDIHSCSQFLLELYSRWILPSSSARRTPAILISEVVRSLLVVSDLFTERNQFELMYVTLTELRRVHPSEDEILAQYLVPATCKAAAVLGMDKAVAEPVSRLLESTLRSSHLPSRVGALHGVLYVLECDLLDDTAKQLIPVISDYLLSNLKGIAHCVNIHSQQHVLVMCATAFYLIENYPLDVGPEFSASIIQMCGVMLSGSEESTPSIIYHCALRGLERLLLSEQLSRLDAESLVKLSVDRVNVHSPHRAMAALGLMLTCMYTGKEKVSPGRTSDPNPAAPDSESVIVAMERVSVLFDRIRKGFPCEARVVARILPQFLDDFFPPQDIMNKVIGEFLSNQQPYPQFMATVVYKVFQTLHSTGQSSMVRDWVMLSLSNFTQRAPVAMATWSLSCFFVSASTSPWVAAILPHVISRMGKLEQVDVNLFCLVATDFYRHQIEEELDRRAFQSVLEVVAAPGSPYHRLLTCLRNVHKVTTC
Pf apPOL inh – Pf-apPOL DNA polymerase inhibition. Recombinant Pf-apPOL, molecular beacon fluorescence, 1.5 h. inhibition, % at 10 µM. 210,000 compounds, 0.25% hits. AID 1794808
* = called active by the depositor; ! = not confirmed by another sample. No stated cut-off is given here; in the data, active means inhibition above about 50%; inactive means the rest.

What do the screens show for `N#CC1=C(N)N(c2ccccc2)C2=C(C(=O)CCC2)C1c1cccs1` (centres undefined)?
mHTT CaM bind: 30.0; Pf apPOL inh: -10.5

What do the screens show for `Cc1cc(C2CCCN2C(=O)c2ccc(C)s2)no1` (centres undefined)?
mHTT CaM bind: 3.2; Pf apPOL inh: -2.2

How did CN(C)c1cc(OC2CCN(C(=O)c3c[nH]c4ccccc34)C2)ncn1 (centres undefined) do in these assays?
mHTT CaM bind: 8.7; Pf apPOL inh: 3.5

How did O=C(CC1CCN(S(=O)(=O)c2ccc(Cl)s2)CC1)N1CCCC1 do in these assays?
mHTT CaM bind: -2.3; Pf apPOL inh: -0.9

Results for Nc1ccc2nc(CCc3nc4ccc(N)cc4[nH]3)[nH]c2c1 ?
mHTT CaM bind: 35.0; Pf apPOL inh: -3.0

What do the screens show for `NS(=O)(=O)c1ccc(NS(=O)(=O)c2ccc(NC(=O)Nc3ccccc3)cc2)cc1`?
mHTT CaM bind: 96.4*; Pf apPOL inh: -9.0

What do the screens show for `Cc1ccc2nc(-c3cccc(NC(=O)C(C)C)c3)oc2c1`?
mHTT CaM bind: 4.0; Pf apPOL inh: -7.8

What do the screens show for `C=CSc1sc(Cl)c(N2CCC3(CC2)OCCO3)c1[N+](=O)[O-]`?
mHTT CaM bind: 67.0*; Pf apPOL inh: 4.8

How did O=C(Nc1c2c(nn1-c1ccc([N+](=O)[O-])cc1)CS(=O)(=O)C2)c1cccs1 do in these assays?
mHTT CaM bind: 5.0; Pf apPOL inh: -1.9

What do the screens show for `Cc1ccc(CNS(=O)(=O)c2ccc(F)c(C(=O)Nc3ccc(F)c(Cl)c3)c2)cc1`?
mHTT CaM bind: 6.0; Pf apPOL inh: -7.3

What do the screens show for `CCCn1c(NC(=O)c2ccco2)nc2ccccc21`?
mHTT CaM bind: 30.9; Pf apPOL inh: -4.5

Results for Cc1cc(C)cc(N(CC(=O)Nc2ccc(F)c(Cl)c2)S(C)(=O)=O)c1 ?
mHTT CaM bind: 56.4*; Pf apPOL inh: -1.3

What do the screens show for `O=C(c1c[nH]c2ccccc12)N1CCC2(CC1)NC(=O)N(Cc1cccc(Cl)c1)C2=O`?
mHTT CaM bind: 100.1*; Pf apPOL inh: -0.7

How did COc1cc(O)c(C(CCN2CCCC(C)C2)c2ccc3c(c2)OCO3)c(OC)c1 (centres undefined) do in these assays?
mHTT CaM bind: 32.9; Pf apPOL inh: 7.0

What do the screens show for `CSc1cccc(NC(=O)CN2CCC3(CC2)N=C(c2cccc(C)c2)C(=O)N3)c1`?
mHTT CaM bind: 69.6*; Pf apPOL inh: 4.7

What do the screens show for `CCC(=O)NC(=O)NC(c1ccccc1)c1ccccc1`?
mHTT CaM bind: -4.9; Pf apPOL inh: 0.1

What do the screens show for `Nc1ncc(C2=C(Cl)C(O)C(Cl)=C(Cl)C2O)s1` (centres undefined)?
mHTT CaM bind: 100.3*; Pf apPOL inh: -3.1

Results for COc1ccc(S(=O)(=O)Nc2ccccc2C)cc1OC ?
mHTT CaM bind: -3.0; Pf apPOL inh: -4.3

Results for Cc1ccc(-c2nc(C(=O)N3CCN(C4CCCCC4)CC3)cs2)n1C ?
mHTT CaM bind: 69.9*; Pf apPOL inh: -2.7

What do the screens show for `Cc1ccc(NC(=O)C2CC(=O)N(CCc3c[nH]c4ccc(F)cc34)C2)c(C)c1` (centres undefined)?
mHTT CaM bind: 8.2; Pf apPOL inh: -2.4

What do the screens show for `Cc1cc(O)c(C(C[N+](=O)[O-])c2ccc(Cl)cc2Cl)c(=O)o1` (centres undefined)?
mHTT CaM bind: 3.0; Pf apPOL inh: 1.6

What do the screens show for `Cc1ccc(C(=O)N2CCC(CCNS(=O)(=O)c3ccc(F)cc3)CC2)cc1`?
mHTT CaM bind: 53.2*; Pf apPOL inh: -1.6

What do the screens show for `O=C(Nc1nccs1)c1ccc([N+](=O)[O-])s1`?
mHTT CaM bind: -9.3; Pf apPOL inh: -4.3

How did CC(=O)C1=C(C)NC(SCC(=O)c2cc(Cl)ccc2Cl)=C(C#N)C1c1ccco1 (centres undefined) do in these assays?
mHTT CaM bind: 2.4; Pf apPOL inh: -0.6

How did CC(=O)C(C)Sc1nc2c(c(C(F)(F)F)c1C#N)CCCCCC2 (centres undefined) do in these assays?
mHTT CaM bind: -11.8

How did O=C(NC(Nc1cccc([N+](=O)[O-])c1)C(Cl)(Cl)Cl)c1cccnc1 (centres undefined) do in these assays?
mHTT CaM bind: 7.0; Pf apPOL inh: 0.0

How did O=C(c1nccc2ccccc12)N1CCC2(CC1)NC(=O)N(Cc1cccc(Cl)c1)C2=O do in these assays?
mHTT CaM bind: 24.1; Pf apPOL inh: -7.9

What do the screens show for `CC1=C(C(=O)Nc2ccc(F)c(F)c2)C(c2ccccc2Cl)NC(=O)N1` (centres undefined)?
mHTT CaM bind: 6.0; Pf apPOL inh: 1.7

How did COc1ccc(C2CC(C(F)(F)F)n3ncc(C(=O)NCCc4ccccc4)c3N2)cc1OC (centres undefined) do in these assays?
mHTT CaM bind: 36.0; Pf apPOL inh: 9.1

Results for Cc1ccc(CNC(=O)c2ccc3c(c2)N(C)C(=O)C2CCCCN32)cc1 (centres undefined) ?
mHTT CaM bind: 7.4; Pf apPOL inh: -3.6

Results for CCCC(=O)Nc1ccc2c(c1)OCCO2 ?
mHTT CaM bind: -2.2; Pf apPOL inh: 2.6

How did CCCSc1nnc(NC(=O)Nc2ccc(Cl)cc2Cl)s1 do in these assays?
mHTT CaM bind: 1.8; Pf apPOL inh: -1.9

How did N#CCSc1nc(-c2ccccc2)c(-c2ccccc2)o1 do in these assays?
mHTT CaM bind: -26.0; Pf apPOL inh: 92.3*!

Results for O=c1c(/C=c2\sc3nc4ccccc4n3c2=O)coc2c(Cl)cc(Cl)cc12 ?
mHTT CaM bind: 1.7; Pf apPOL inh: -6.1

How did CC(C)(C)[C@H]1CCC(=O)N([C@H](CSc2ccccc2)Cc2ccccc2)CC1 do in these assays?
mHTT CaM bind: 5.8; Pf apPOL inh: -5.8

Results for CCOc1ccccc1NC(=O)c1c(NC(=O)C(F)(F)F)sc2c1CCCCC2 ?
mHTT CaM bind: 7.0; Pf apPOL inh: 4.4

How did Oc1c(C=NCc2ccc(Cl)cc2Cl)[nH]c2ccc(Br)c(Cl)c12 do in these assays?
mHTT CaM bind: 58.0*; Pf apPOL inh: 0.5

What do the screens show for `CC1(C)CC(=O)C2=C(C1)NC1=C(C(=O)c3ccccc31)C2c1cc(Br)ccc1O` (centres undefined)?
mHTT CaM bind: 56.0*; Pf apPOL inh: 2.4

Results for COc1ccc(CC(=O)N2CCCC2c2ccc(Cl)cc2)cc1 (centres undefined) ?
mHTT CaM bind: 7.1; Pf apPOL inh: -2.8

How did Cc1noc(CNS(=O)(=O)c2cc(C)c(Cl)cc2Cl)n1 do in these assays?
mHTT CaM bind: -15.7; Pf apPOL inh: 3.1

How did Cc1ccc(S(=O)(=O)N2CCCC(C)(C(=O)NCc3ccccc3C)C2)cc1C (centres undefined) do in these assays?
mHTT CaM bind: 77.1*; Pf apPOL inh: -3.9

What do the screens show for `O=C(c1ccccc1)N1CCCC(c2ccnc(-c3ccc(F)cc3)n2)C1` (centres undefined)?
mHTT CaM bind: 12.8; Pf apPOL inh: -4.3

How did c1ccc(-c2csc(Nc3ncccn3)n2)cc1 do in these assays?
mHTT CaM bind: -5.4; Pf apPOL inh: -3.8

How did Cc1ccccc1N=C1Nc2cc(Cl)c(Cl)cc2N[C@]12C[C@H]1CCCC(=O)N3CC[C@@H](C2)[C@@H]13 do in these assays?
mHTT CaM bind: 85.7*; Pf apPOL inh: -7.6

What do the screens show for `COc1ccccc1CC(=O)N1CCN(C2=CC3=NCC(C)N3C=N2)CC1` (centres undefined)?
mHTT CaM bind: 14.8; Pf apPOL inh: -4.3

How did N=c1c2c3c(sc2ncn1Cc1ccccc1)CCCCC3 do in these assays?
mHTT CaM bind: -4.7; Pf apPOL inh: 6.6

What do the screens show for `N=C1S/C(=C\c2ccc([N+](=O)[O-])cc2)C(=O)N1c1nccs1`?
mHTT CaM bind: 45.0; Pf apPOL inh: -2.5

How did CCc1c(C)c(C#N)c2nc3ccccc3n2c1NCCO do in these assays?
mHTT CaM bind: -3.0; Pf apPOL inh: 73.1*

What do the screens show for `O=C(Nc1cnc2ccccc2c1)C1c2ccccc2C(=O)N2CCc3ccccc3C12` (centres undefined)?
mHTT CaM bind: -2.0; Pf apPOL inh: 0.0
